Inconclusive results are not listed. Entries that show only a call come without a potency. Activity calls are given as the source filed them. The call rests on the fitted dose curve.
Potency means the concentration at half of the fitted maximal effect.

The assay in a line: qHTS assay for small molecule agonists of the p53 signaling pathway - cell viability (AID 651633). Further: nearly all actives have a fitted effect of over 30% in size. Conditions: p53RE-bla HCT-116 viability, ATP luminescence, 16 h; series mostly up to 83.3 µM. From the text:
National Center for Advancing Translational Sciences [NCATS]
NIH Chemical Genomics Center [NCGC]
U.S. Environmental Protection Agency [EPA]
National Institutes of Environmental Health Sciences [NIEHS]
National Toxicology Program [NTP]
U.S. Food and Drug Administration [FDA]
p53, a tumor suppressor protein, is activated following cellular insult, including DNA damage and other cellular stresses. The activation of p53 regulates cell fate by inducing DNA repair, cell cycle arrest, apoptosis, or cellular senescence. The activation of p53, therefore, is a good indicator of DNA damage and other cellular stresses. […] The activation of the reporter gene under culture conditions can be detected by fluorescence intensity. This cell line was used to screen the Tox21 compound library in a 1536-well plate format and to identify agonists that activate the p53 signaling pathway.
Tox21 Assay Protocol Summary:
The p53RE-bla cells were dispensed at 4,000 cells/5 ul/well in 1536-well black wall/clear bottom plates using a Multidrop dispenser. After the assay plates were incubated at a 37 C/5% CO2 incubator for 5 hours, 23 nL of compounds dissolved in DMSO, positive controls or DMSO only was transferred to the assay plate by a pin tool. The plates were incubated at 37 C for 16 hours. After 1 uL of LiveBLAzerTM B/G FRET substrate was added using a Flying Reagent Dispenser, the plates were incubated at room temperature for 2 hours, and fluorescence intensity was measured by an Envision plate reader.
For cell viability readout that measures cytotoxicity, 4 ul/well of CellTiter-Glo reagent was added into the assay plates using a Flying Reagent Dispenser. After 30 min incubation at room temperature, the luminescence intensity in the plates was measured using a ViewLux plate reader.
Turning to `CN(C)CCCCCCN(C)C` (tested in a mixture with another compound), the Potency result was “inactive”.

Regarding `COC1=CC=C2[C@H]3Cc4ccc(OC)c5c4[C@@]2(CCN3C)[C@H]1O5`, the Potency result is “inactive”.

Take `CCC1(c2ccccc2)C(=O)NC(=O)N(C)C1=O` (stereo not given): the Potency result is “inactive”.

As for `CCC1(c2ccccc2)C(=O)NC(=O)N(C(=O)c2ccccc2)C1=O` (stereo not given), the Potency entry was “inactive”.

As to `c1ccccc1`, the Potency result was “inactive”.

Regarding `C[C@H]1CC[C@]2(NC1)O[C@H]1C[C@H]3[C@@H]4CC[C@H]5C[C@@H](O)CC[C@]5(C)[C@H]4CC[C@]3(C)[C@H]1[C@@H]2C`, the Potency result is “inactive”.

For the compound `CN[C@@]1(c2ccccc2Cl)CCCCC1=O`, the Potency result was “inactive”.

For the compound `Clc1ccc2c(c1)C(c1ccccc1)=NCc1nncn1-2`, the Potency entry is “inactive”.

As for `CCC/C=C/C=C/C(=O)O[C@H]1/C(=C/C(=O)OC)C[C@H]2C[C@H]([C@@H](C)O)OC(=O)C[C@H](O)C[C@@H]3C[C@H](OC(C)=O)C(C)(C)[C@](O)(C[C@@H]4C/C(=C/C(=O)OC)C[C@H](/C=C/C(C)(C)[C@]1(O)O2)O4)O3`, the Potency result was “inactive”.

In the case of `S=C(S)N1CCNCC1`, the Potency result is “inactive”.

Turning to `CCC(N)Cc1c[nH]c2ccccc12` (stereo not given), the Potency entry was “inactive”.

Turning to `c1ccc(C2(c3ccccc3)CC2C2=NCCN2)cc1` (stereo not given), the Potency entry was “inactive”.

As to `CC(C)NC(C)Cc1ccc(I)cc1` (stereo not given), the Potency result was “inactive”.

In the case of `COc1ccc2c(c1)C13CCCC[C@@H]1C(C2)N(C)CC3` (stereo not given in full), the Potency entry is “inactive”.

Regarding `CCC(C)(S(=O)(=O)CC)S(=O)(=O)CC`, the Potency result was “inactive”.

As for `CCN(CC)CCO[C@H]1CC[C@@]2(C)C(=CC[C@@H]3[C@@H]2CC[C@]2(C)C(=O)CC[C@@H]32)C1`, the Potency result was “inactive”.

Turning to `CCN1C[C@]2(COC)[C@H](O)C[C@H](OC)[C@@]34[C@@H]5C[C@@]6(O)[C@H](OC(=O)c7ccccc7)[C@@H]5[C@@](OC(C)=O)([C@@H]([C@H](OC)[C@H]23)[C@@H]14)[C@@H](O)[C@@H]6OC`, the Potency result is “inactive”.

For the compound `c1csc(C2(N3CCCCC3)CCCCC2)c1`, the Potency entry was “inactive”.

As for `O=C1CCO1`, the Potency entry is “inactive”.

Consider `CCCCCc1cc(O)c2c(c1)OC(C)(C)[C@@H]1CCC(C)=C[C@@H]21`, for which the Potency was 23700 nM (active).

In the case of `CCCCCc1cc(O)c2c(c1)OC(C)(C)c1ccc(C)cc1-2`, the Potency was 11900 nM (active).

Turning to `[H+].[H+].[Hg+2].[O-]B([O-])[O-].[c-]1ccccc1`, the Potency was 668 nM (active).

Regarding `CCNC1(c2cccs2)CCCCC1=O` (stereo not given), the Potency entry was “inactive”.

As to `CC1(C)S[C@@H]2[C@H](N)C(=O)N2[C@H]1C(=O)O`, the Potency result was “inactive”.

For the compound `CCc1cc(OC)c(C[C@@H](C)N)cc1OC`, the Potency entry is “inactive”.

As for `CC(=O)O[C@H]1C[C@H](O[C@H]2[C@@H](O)C[C@H](O[C@H]3[C@@H](O)C[C@H](OC4CC[C@@]5(C)[C@H](CC[C@@H]6[C@@H]5CC[C@]5(C)[C@@H](C7=CC(=O)OC7)CC[C@]65O)C4)O[C@@H]3C)O[C@@H]2C)O[C@H](C)[C@H]1O[C@@H]1O[C@H](CO)[C@@H](O)[C@H](O)[C@H]1O` (stereo not given in full), the Potency was 47.3 nM (active).

Turning to `C[N+]1(C)CCCCC1COC(=O)C(O)(c1ccccc1)c1ccccc1` (stereo not given), the Potency entry was “inactive”.

Consider `C[C@@H](Cc1ccccc1)N(C)C`, for which the Potency entry is “inactive”.

As for `O=P(O)(O)C(Cl)(Cl)P(=O)(O)O`, the Potency entry is “inactive”.

On to `CC(=O)O[C@H]1C[C@H](O[C@H]2[C@@H](O)C[C@H](O[C@H]3[C@@H](O)C[C@H](O[C@H]4CC[C@@]5(C)[C@H](CC[C@@H]6[C@@H]5C[C@@H](O)[C@]5(C)[C@@H](C7=CC(=O)OC7)CC[C@]65O)C4)O[C@@H]3C)O[C@@H]2C)O[C@H](C)[C@H]1O[C@@H]1O[C@H](CO)[C@@H](O)[C@H](O)[C@H]1O`, for which the Potency is 133 nM (active).

With `C#CCN1CC(=O)N(COC(=O)C2C(C=C(C)C)C2(C)C)C1=O` (stereo not given), the Potency result is “inactive”.

`CN1CCCC(=C(c2cccs2)c2cccs2)C1`: the Potency entry is “inactive”.

Take `N#CC1(N2CCCCC2)CCCCC1`: the Potency result is “inactive”.

Turning to `COc1ccc2c3c1O[C@H]1C(=O)CC[C@H]4[C@@H](C2)N(C)CC[C@]314`, the Potency entry was “inactive”.

For `Cc1cccc(C(C)c2cnc[nH]2)c1C` (stereo not given), the Potency result was “inactive”.

`COc1ccc2c3c1O[C@H]1[C@@H](O)C=C[C@H]4[C@@H](C2)NCC[C@@]341`: the Potency entry was “inactive”.

On to `O=C(O)CCCO`, for which the Potency entry was “inactive”.

On to `CNC(C)C(O)c1ccc(O)cc1` (stereo not given), for which the Potency result was “inactive”.

As to `COc1ccc(OC)c([C@@H](O)[C@H](C)N)c1`, the Potency entry was “inactive”.

Take `Cc1cc(C(C)(C)c2ccc(O)c(C)c2)ccc1O`: the Potency result is “inactive”.

The values are drawn from PubChem BioAssay (Tox21).
